# According to PubChem BioAssay (Tox21):
# Where “and” joins values, the source holds several entries; their conditions need not be identical. Equal entries are not always repeated. Records with an inconclusive call do not appear. A call without a number means that no potency is given here. Unmarked numbers belong to inactive results. Calls of active or inactive are those of the source. Calls come from the whole dose curve; as a rule, active = well fitted cell-killing curve with a large enough effect in the repeat runs; inconclusive = weak or mixed curves, or effect the other way; inactive = flat fitted curve, though single readings scatter.
# Assay: qHTS assay to identify small molecule agonists of the constitutive androstane receptor (CAR) signaling pathway - cell viability counter screen (AID 1224836); note: nearly all actives have a fitted effect of over 45% in size
# Conditions: HepG2-CYP2B6-hCAR viability, CellTiter-Fluor, 23 h, PK11195 added to every well; series mostly up to 92.4 µM; viability change, negative = cytotoxic: at the top concentration
# Text: U.S. Tox21 Program National Center for Advancing Translational Sciences [NCATS] NIH Chemical Genomics Center [NCGC] U.S. Environmental Protection Agency [EPA] National Institutes of Environmental Health Sciences [NIEHS] National Toxicology Program [NTP] U.S. Food and Drug Administration [FDA] Tox21 Assay Overview: The constitutive androstane receptor (CAR) is a nuclear receptor which regulates multiple drug metabolizing enzymes (DMEs) and transporters. Activating CAR will generally increase the transcription and subsequent translation of CYP2B6 and CYP3A4. These two DMEs represent about 50% of the drug metabolizing potential in the body. […] Recently, there have also been studies performed indicating CARs role in energy metabolism and cancer therapy. Therefore, inducing CARs activity could have a potential effect on diabetes and cancer. Identifying environmental toxins and compounds which modulate CAR, through the use of the Tox21 10K compound collection, will be an important step in determining the toxicity and potential therapeutic effects these factors will have on the human body. To differentiate true CAR agonists from cytotoxic substances, the assay is multiplexed with a cell viability assay.
# Tox21 Assay Protocol Summary: A double-stable (hCAR and CYP2B6-2.2kb) transfected cell line, derived from human hepatoma (HepG2) cells, was utilized for the duration of the quantitative high-throughput screens. The HepG2-CYP2B6-hCAR cells were dispensed at 2500 cells/4 uL/well in 1536-well white solid bottom plates using a Multidrop Combi. After the assay plates were incubated at 37 C/5% CO2 for 4 hrs, 23 nL of compounds at 15 concentrations (from 5-48 columns) or positive control (from 1 to 4 columns) were transferred to the assay plates using a Pintool station. One uL of PK11195 (final concentration = 0.75 uM) was added, using a Flying Reagent Dispenser, inside each well. After a 23 hr incubation period at 37 C/5% CO2, 1 uL of CellTiter-Fluor reagent was added into each well of the assay plates using a Flying Reagent Dispenser. The fluorescence intensity in the plates was then measured using a ViewLux plate reader.
# Potency is the fitted concentration of half-maximal effect.
Structure (SMILES),Potency,"viability change, negative = cytotoxic [%]"
C=CC(=O)OCC(CC)(COC(=O)C=C)COC(=O)C=C,35.3 µM (active) and 30.6 µM (active),
CC(C)Nc1nc(Cl)nc(NC(C)C)n1,inactive,
Clc1ccc(C(Cl)(Cl)Cl)cc1,inactive,
N#Cc1cccnc1,inactive,
ClC(Cl)=C(Cl)C(Cl)=C(Cl)Cl,inactive,
O=C1C(Cl)=C(Cl)C(=O)c2ccccc21,,2.16
CCOP(=O)(OCC)OCC,inactive,
CCC/C=N/O,inactive,
CC(C)(C#N)N=NC(C)(C)C#N,inactive,
CCOP(=S)(OCC)OP(=S)(OCC)OCC,inactive,
ClC(Cl)(Cl)c1ccccc1,inactive,
CCC[CH2][Sn]([Cl])([CH2]CCC)[CH2]CCC,546 nM (active) and 545 nM (active),
ClC(Cl)(Cl)Br,inactive,
N#CC(c1ccccc1)c1ccccc1,inactive,
CCOP(=S)(OCC)SCn1c(=O)oc2cc(Cl)ccc21,inactive,
Cc1ccc([N+](=O)[O-])cc1,inactive,
Brc1ccc(Br)cc1,inactive,
N#Cc1c(Cl)c(Cl)c(Cl)c(C#N)c1Cl,26.8 µM (active) and 24.3 µM (active),
O=[N+]([O-])/N=C1\NCCN1Cc1ccc(Cl)nc1,inactive,
Clc1cccc(Cl)c1,inactive,

Structure (SMILES),Potency,"viability change, negative = cytotoxic [%]"
c1ccc(C2CO2)cc1 (stereo not given),inactive,
OCCOCCO,inactive,
CCCCOCCOC(C)=O,inactive,
[CH3][Sn]([Cl])([Cl])[Cl],inactive,
CNC(=O)CSP(=S)(OC)OC,inactive,
NC(=O)CN1CCCC1=O,inactive,
O=P(OCCCl)(OCCCl)OCCCl,inactive,
CCCCSP(=O)(SCCCC)SCCCC,inactive,
CCC1(c2ccc(N)cc2)CCC(=O)NC1=O (stereo not given),inactive,
CC(C)(c1ccc(OCC2CO2)cc1)c1ccc(OCC2CO2)cc1 (stereo not given),inactive,
C[N+](C)(C)CC(=O)[O-],inactive,
Nc1ccc([N+](=O)[O-])cc1N,48.5 µM (active),
CCC(=O)Nc1ccc(Cl)c(Cl)c1,inactive,
Clc1ccccc1-c1nnc(-c2ccccc2Cl)nn1,inactive,
COC(=O)Nc1nc2ccccc2[nH]1,inactive,
CC1=C(C(=O)Nc2ccccc2)SCCO1,inactive,
O=[N+]([O-])c1ccc(Cl)c([N+](=O)[O-])c1,19.6 µM (active) and 24.3 µM (active),
COc1ccc(C=O)cc1OC,inactive,
CC(C)CON=O,inactive,
[Cl-].[Cl-].[Cl-].[Fe+3],inactive,
